Among the test systems are NCI-H23 lung; NCI-H226 lung; NCI-H322M lung; HOP-62 NSCLC; NCI-H460 lung; HOP-92 NSCLC; NCI-H522 lung; A549/ATCC NSCLC; 786-0 renal; COLO 205 colon; DU-145 prostate; K-562 leukemia; MALME-3M melanoma; MDA-MB-231 breast; SF-268 CNS; SF-295 CNS; SF-539 CNS; UACC-257 melanoma; M14 melanoma.
Common to all, as to test: NCI-60 one-dose screen, 48 h (100 = growth as untreated, 0 = no growth, -100 = all killed)
Common to all, as to details: 10 µM unless noted

Molecules are shown by their SMILES. About 83,000 compounds went through this panel and 20% of them were active in at least one assay; those are over-represented in the sample as a whole.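 48-hour exposure, single concentration, 96-well plates; percent growth endpoint where 0 means no net growth. Active: below 10.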 Values without a mark were called inactive. Active and inactive are the calls of the source.

On to `COc1cc(-c2nc3occn3c2-c2ccnc(NCCNS(=O)(=O)c3ccc(Cl)cc3)n2)ccc1F`, for which the growth is 92.2% in the assay on NCI-H23 lung; 73.2% in the assay with NCI-H226 lung; 91.6% in the assay with NCI-H322M lung; 93.3% with HOP-62 NSCLC; 88.8% with NCI-H460 lung; 78.5% in the assay on HOP-92 NSCLC. For the same compound, the growth was 66.4% with NCI-H522 lung; 82% in the assay with A549/ATCC NSCLC; 84.9% with 786-0 renal; 86.5% in the assay on COLO 205 colon; 89.8% in the assay on DU-145 prostate; 58.9% in the assay with K-562 leukemia. Further, the growth in the assay on MALME-3M melanoma was 80.1%; in the assay on MDA-MB-231 breast it was 78.3%; with SF-268 CNS, 68.4%; with SF-295 CNS it was 88.6%; in the assay with SF-539 CNS, 85.4%; with UACC-257 melanoma, 90.2%. In the assay with M14 melanoma, the growth was 86%.

For `Cc1nc2sc(C(=O)Nc3ccccc3)c(N)c2cc1C(=O)c1ccc(C(F)(F)F)cc1`, the growth is 93.5% with NCI-H23 lung; 99.6% in the assay on NCI-H226 lung; 102% in the assay on NCI-H322M lung; 91.1% in the assay with HOP-62 NSCLC; 70.2% with NCI-H460 lung; 116% in the assay on HOP-92 NSCLC. The growth is 89.1% with NCI-H522 lung; 42.8% in the assay on A549/ATCC NSCLC; 95.3% in the assay with 786-0 renal; 104% in the assay on COLO 205 colon; 106% in the assay on DU-145 prostate; 101% in the assay with K-562 leukemia. Moreover, the growth is 101% in the assay on MALME-3M melanoma; 101% in the assay on MDA-MB-231 breast; 101% in the assay on SF-268 CNS; 94.2% in the assay on SF-295 CNS; 93.5% in the assay on SF-539 CNS; 101% in the assay with UACC-257 melanoma. The growth with M14 melanoma was 93.4%.

Turning to `Cn1c(COC(=O)NCCc2ccccn2)nc2c(N3CCOCC3)nc(Cl)nc21`, the growth in the assay on NCI-H23 lung is 16.9%; in the assay on NCI-H226 lung, 25.2%; in the assay with NCI-H322M lung it was 78.9%; in the assay with HOP-62 NSCLC, 42.3%; with NCI-H460 lung, 38.3%; in the assay on HOP-92 NSCLC, -29.5% (active). For the same compound, the growth in the assay on NCI-H522 lung was -24% (active); with A549/ATCC NSCLC, 44.2%; in the assay with 786-0 renal, -74.7% (active); in the assay on COLO 205 colon it was -41.1% (active); in the assay on DU-145 prostate it was 8% (active); in the assay with K-562 leukemia, 2.75% (active). Also, the growth in the assay on MALME-3M melanoma was -71.2% (active); in the assay with MDA-MB-231 breast, -64.5% (active); in the assay on SF-268 CNS it was 46%; in the assay with SF-295 CNS, 71.7%; in the assay with SF-539 CNS, -19.8% (active); in the assay with UACC-257 melanoma, 18.1%. Also, in the assay with M14 melanoma, the growth was -59.2% (active).

Consider `COc1ccc(-c2cnnc3c(-c4cccc(C(F)(F)F)c4)cnn23)cc1`, for which the growth with NCI-H23 lung was 70.4%; with NCI-H226 lung, 60.9%; with NCI-H322M lung, 45.7%; in the assay with HOP-62 NSCLC it was 3.24% (active); in the assay on NCI-H460 lung, 36%; in the assay with HOP-92 NSCLC, 52.7%. The growth with NCI-H522 lung was 27.5%; in the assay with A549/ATCC NSCLC it was 63.5%; in the assay with 786-0 renal it was 7.61% (active); in the assay with COLO 205 colon, 135%; with DU-145 prostate, 57.8%; with K-562 leukemia, 86.3%. The growth in the assay on MALME-3M melanoma is 24.1%; in the assay on MDA-MB-231 breast, 72.9%; with SF-268 CNS, 30.1%; in the assay on SF-295 CNS, -5.8% (active); with SF-539 CNS it was 15.9%; with UACC-257 melanoma, 44%. Also, the growth with M14 melanoma is 78.7%.

Take `CC(=O)c1c[nH]c2ccc(-c3ccnc(Nc4ccc(NC(=O)C5CCCC5)c(CN5CCOCC5)c4)n3)cc12`: the growth in the assay with NCI-H23 lung was -36.4% (active); with NCI-H226 lung, -0.452% (active); with NCI-H322M lung, -11.5% (active); in the assay on HOP-62 NSCLC it was 2.51% (active); with NCI-H460 lung, -60.6% (active); in the assay on HOP-92 NSCLC, -5.65% (active). Moreover, the growth in the assay with NCI-H522 lung was -17.9% (active); with A549/ATCC NSCLC, 4.82% (active); in the assay on 786-0 renal, 0.29% (active); in the assay with COLO 205 colon it was -31.9% (active); in the assay on DU-145 prostate, -1.77% (active); with K-562 leukemia, 5.74% (active). In addition, the growth with MALME-3M melanoma is -81.8% (active); in the assay with MDA-MB-231 breast, -8.4% (active); in the assay on SF-268 CNS it was -41.7% (active); in the assay with SF-295 CNS, -46.2% (active); in the assay with SF-539 CNS, -84.6% (active); with UACC-257 melanoma, -27.5% (active). For the same compound, the growth in the assay on M14 melanoma was -67.7% (active).

`COc1cccc(CCC(=O)c2cc3c(N)c(C(=O)Nc4cccc(Cl)c4C)sc3nc2C)c1`: the growth in the assay with NCI-H23 lung was 37.4%; in the assay with NCI-H226 lung it was 45.7%; in the assay on NCI-H322M lung, 43.6%; in the assay on HOP-62 NSCLC, 36.4%; in the assay on NCI-H460 lung, 7.76% (active); in the assay on HOP-92 NSCLC, 48%. The growth in the assay on NCI-H522 lung was 12.1%; in the assay on A549/ATCC NSCLC, 27.3%; in the assay on 786-0 renal it was 25.9%; with COLO 205 colon, 7.16% (active); with DU-145 prostate it was 13.8%; in the assay on K-562 leukemia, 7.49% (active). The growth in the assay with MALME-3M melanoma was 41.3%; in the assay with MDA-MB-231 breast, 16.9%; with SF-268 CNS, 37.3%; with SF-295 CNS, 2.95% (active); with SF-539 CNS, -41.6% (active); in the assay with UACC-257 melanoma it was 65.1%. For the same compound, the growth in the assay with M14 melanoma was 16.4%.

In the case of `COc1ccc(Cn2nc(-c3cc(OC)c(OC)c(OC)c3)c3c2CCc2cnoc2-3)cc1OC`, the growth with NCI-H23 lung is 62.4%; in the assay with NCI-H226 lung, 84.5%; in the assay with NCI-H322M lung, 75.9%; in the assay on HOP-62 NSCLC it was 57.2%; in the assay on NCI-H460 lung it was 55.1%; in the assay with HOP-92 NSCLC, 33.3%. For the same compound, the growth was 15.2% in the assay on NCI-H522 lung; 52.2% in the assay with A549/ATCC NSCLC; 66.5% with 786-0 renal; 74.4% in the assay with COLO 205 colon; 76.1% in the assay on DU-145 prostate; 18.9% in the assay with K-562 leukemia. Moreover, the growth is 78% in the assay on MALME-3M melanoma; 52.7% in the assay with MDA-MB-231 breast; 68% in the assay with SF-268 CNS; 47.6% in the assay on SF-295 CNS; 37.7% in the assay with SF-539 CNS; 75.8% in the assay with UACC-257 melanoma. Further, the growth with M14 melanoma is 61.7%.

`Clc1ccc(N2N=C(c3cccc(Nc4ccncc4)c3)CC2c2ccccc2)cc1` (stereo unspecified): the growth with NCI-H23 lung was 92.6%; in the assay with NCI-H226 lung, 94.5%; with NCI-H322M lung, 92.7%; with HOP-62 NSCLC, 92.2%; with NCI-H460 lung it was 98.9%; in the assay with HOP-92 NSCLC, 67.7%. Moreover, the growth was 80.4% with NCI-H522 lung; 93.9% in the assay on A549/ATCC NSCLC; 10.9% in the assay with 786-0 renal; 73.1% in the assay with COLO 205 colon; 100% in the assay on DU-145 prostate; 46% in the assay with K-562 leukemia. Further, the growth was 93.5% in the assay with MALME-3M melanoma; 93.2% in the assay with MDA-MB-231 breast; 78.1% in the assay with SF-268 CNS; 102% with SF-295 CNS; 86% in the assay on SF-539 CNS; 101% in the assay with UACC-257 melanoma. Moreover, the growth in the assay with M14 melanoma was -55.4% (active).

Turning to `O=S(=O)(c1cccc(NC2=Nc3cccc4cccc2c34)c1)N1CCCC1`, the growth in the assay with NCI-H23 lung was 60.8%; in the assay on NCI-H226 lung, 62.3%; in the assay with NCI-H322M lung, 80.1%; in the assay with HOP-62 NSCLC, 91.5%; with NCI-H460 lung, 50.7%; with HOP-92 NSCLC it was -3.41% (active). Besides, the growth in the assay on NCI-H522 lung is 75.3%; in the assay with A549/ATCC NSCLC, 66.3%; in the assay on 786-0 renal it was 82.9%; in the assay on COLO 205 colon it was 95.6%; with DU-145 prostate, 90.4%; with K-562 leukemia, 19.3%. Also, the growth in the assay with MALME-3M melanoma is 64.1%; in the assay with MDA-MB-231 breast, 77.1%; in the assay with SF-268 CNS it was 79.1%; in the assay on SF-295 CNS, 59%; in the assay on SF-539 CNS it was 74.9%; in the assay with UACC-257 melanoma, 64.9%. In the assay with M14 melanoma, the growth was 69.5%.

Source of the values: PubChem BioAssay (NCI).
